From PubChem BioAssay
A number with no mark means an inactive call. Active and inactive are the calls of the source.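 The calls were made as follows, unless noted: active = compounds that lower survival of HCT116 colon cancer cells in the luminescence readout, no numeric limit stated; inactive = the rest.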

Experiment: HCT116 colon cancer cell growth inhibition, primary screen, CellTiter-Glo luminescence, NPC library (AID 1117342)
Details: at 20 µM (top of the series)
`CCOC(=O)N1CCC(Nc2ccc(Cl)cc2N)CC1` gave an inhibition of viability of 32.5%.
Work on `OCCCc1ccccc1` yielded an inhibition of viability of -1.15%.
For `CC[C@@H]([C@H](C)O)n1ncn(-c2ccc(N3CCN(c4ccc(OC[C@@H]5CO[C@@](Cn6cncn6)(c6ccc(F)cc6F)C5)cc4)CC3)cc2)c1=O`, the inhibition of viability was 77.7% (active).
Compound `Nc1ncnc2c1ncn2Cc1c(F)cccc1Cl` has an inhibition of viability of 9.7%.
In the case of `Cc1nc2n(c(=O)c1CCN1CCC(C(=O)c3ccc(F)cc3)CC1)CCS2`, the inhibition of viability is reported as 67.6% (active).
In the case of `COC(=O)c1cc(Cl)c(NC(C)=O)cc1OC`, the inhibition of viability is reported as -1.4%.
For `CC(C(=O)O)c1ccc(/C=C2\CCCCC2=O)cc1` (stereo not drawn), the inhibition of viability was -19.6%.
With `Cn1c(O)c(N=NC(N)=S)c2ccccc21` the inhibition of viability was 39.9%.
In the case of `OC[C@H]1O[C@@H](n2cnc3c(=S)nc[nH]c32)[C@H](O)[C@@H]1O`, the inhibition of viability is reported as 84.2% (active).
In the case of `CCOC(=O)CN1CCCC1=O`, the inhibition of viability is reported as -0.8% (active).
Work on `COC(=O)/C=C(/C)N` yielded an inhibition of viability of -17.5%.
For `CCCN(CCc1cccs1)[C@H]1CCc2c(O)cccc2C1`, the inhibition of viability was 65.2% (active).
In the case of `CCCCCCCC/C=C\CCCCCCCCN`, the inhibition of viability is reported as 33.8%.
`COc1ccc(S(=O)(=O)N2c3ccc(Cl)cc3[C@@](O)(c3ccccc3Cl)[C@H]2C(=O)N2CCC[C@@H]2C(N)=O)cc1OC` showed an inhibition of viability of 34%.
In the case of `C/C(=N/NC(=O)c1ccncc1)C(=O)O`, the inhibition of viability is reported as -1.23%.
For `O=C(O)Cc1ccc(CCNS(=O)(=O)c2ccc(Cl)cc2)cc1`, the inhibition of viability was -4%.
With `CCOC(CN1CCN(CC(C)C(=O)c2ccccc2)CC1)c1ccccc1` (stereo not drawn) the inhibition of viability was 21.2%.
Work on `C[C@@H]1CCN(C(=O)[C@H](CCCN=C(N)N)NS(=O)(=O)c2cccc3c2NC[C@H](C)C3)[C@@H](C(=O)O)C1` yielded an inhibition of viability of -3%.
Compound `Nc1cc(C(F)(F)F)ccc1S` has an inhibition of viability of 16.7%.
In the case of `c1ccc(C(O[C@H]2CCCN(CCc3ccc4c(c3)OCO4)C2)c2ccccc2)cc1`, the inhibition of viability is reported as 96.3% (active).
In the case of `CCN(CC)CCOc1ccccc1C(=O)CCc1ccccc1`, the inhibition of viability is reported as 61.9% (active).
In the case of `CCOCCOC(=O)/C=C/c1ccc(OC)cc1`, the inhibition of viability is reported as -4.53%.
For `CC1(C)S[C@@H]2[C@H](NC(=O)Cc3ccccc3)C(=O)N2[C@H]1C(=O)O` (tested in a mixture with another compound), the inhibition of viability was -7.93%.
`Cc1cnc(NS(=O)(=O)c2ccc(N)cc2)nc1` gave an inhibition of viability of -6.6%.
`CC(C)[C@H](N)C(=O)O` gave an inhibition of viability of 1.3%.
With `CCOC(=O)c1c(N)sc2c1CCN(Cc1ccccc1)C2` the inhibition of viability was 47.3%.
For `CC1(C)CO[C@@H](CC(=O)O)CN1`, the inhibition of viability was 7.17%.
For `O=Cc1ccccc1C=O`, the inhibition of viability was -1.7%.
For `COc1cc2c(cc1OC)C(C(C(=O)N(CCc1ccc(OC)c(OC)c1OC)CCc1ccc(OC)c(OC)c1OC)c1ccccc1)=NCC2` (stereo not drawn), the inhibition of viability was 83.5% (active).
With `CC(=O)N1CCN(c2ccc(O)cc2)CC1` the inhibition of viability was 38.5%.
In the case of `C[C@H]1O[C@@H](O[C@H]2CC[C@@]3(C)[C@H](CC[C@@H]4[C@@H]3C[C@@H](O)[C@]3(C)[C@@H](C5=CC(=O)OC5)CC[C@]43O)C2)C[C@H](O)[C@@H]1O[C@H]1C[C@H](O)[C@H](O[C@H]2C[C@H](O)[C@H](O[C@@H]3O[C@H](CO)[C@@H](O)[C@H](O)[C@H]3O)[C@@H](C)O2)[C@@H](C)O1`, the inhibition of viability is reported as 54.5% (active).
In the case of `Cc1ncc(C[n+]2csc(CCOP(=O)(O)O)c2C)c(N)n1`, the inhibition of viability is reported as -0.4%.
In the case of `CC(C)(Cc1c[nH]c2ccccc12)NCC(O)COc1ccccc1C#N` (stereo not drawn), the inhibition of viability is reported as 87% (active).
`CCC(C(=O)NC(=O)NC(C)=O)c1ccccc1` (stereo not drawn) gave an inhibition of viability of 46.2%.
With `CCCCCOc1ccc(C2SC(=O)NC2=O)cc1OCC` (stereo not drawn) the inhibition of viability was 32.6%.
For `Cc1cc(N)c2cc(NC(=O)Nc3ccc4nc(C)cc(N)c4c3)ccc2n1`, the inhibition of viability was 64% (active).
Compound `CC(C)NCCCC1(C(N)=O)c2ccccc2-c2ccccc21` has an inhibition of viability of -11.9%.
`CC(=O)c1ccc(OCC(=O)N2CCCCC2)cc1` showed an inhibition of viability of -3.4%.
In the case of `C[C@H](CCC(=O)O)[C@H]1CC[C@H]2[C@H]3[C@@H](CC[C@]12C)[C@@]1(C)CC[C@@H](O)C[C@H]1C[C@@H]3O`, the inhibition of viability is reported as 7.3%.

Experiment: reduced SW480 viability measured with CellTiter-Glo, NPC library, primary (AID 1117343;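 active = compounds that lower viability of the colon cancer cells in the luminescence readout, with no numeric limit stated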)
Details: CellTiter-Glo luminescence; at 20 µM (top of the series)
Work on `CCOC(=O)N1CCC(Nc2ccc(Cl)cc2N)CC1` yielded a viability decrease (inhibition) of 27.8%.
In the case of `OCCCc1ccccc1`, the viability decrease (inhibition) is reported as -15.8% (active).
With `CC[C@@H]([C@H](C)O)n1ncn(-c2ccc(N3CCN(c4ccc(OC[C@@H]5CO[C@@](Cn6cncn6)(c6ccc(F)cc6F)C5)cc4)CC3)cc2)c1=O` the viability decrease (inhibition) was 83.8% (active).
For `Nc1ncnc2c1ncn2Cc1c(F)cccc1Cl`, the viability decrease (inhibition) was -2.4%.
`Cc1nc2n(c(=O)c1CCN1CCC(C(=O)c3ccc(F)cc3)CC1)CCS2` showed a viability decrease (inhibition) of 29.6%.
Compound `COC(=O)c1cc(Cl)c(NC(C)=O)cc1OC` has a viability decrease (inhibition) of -23.1%.
Work on `CC(C(=O)O)c1ccc(/C=C2\CCCCC2=O)cc1` (stereo not drawn) yielded a viability decrease (inhibition) of 25.5%.
For `Cn1c(O)c(N=NC(N)=S)c2ccccc21`, the viability decrease (inhibition) was 30.4%.
For `OC[C@H]1O[C@@H](n2cnc3c(=S)nc[nH]c32)[C@H](O)[C@@H]1O`, the viability decrease (inhibition) was 78.1% (active).
Compound `CCOC(=O)CN1CCCC1=O` has a viability decrease (inhibition) of -15.1%.
With `COC(=O)/C=C(/C)N` the viability decrease (inhibition) was 2.9%.
`CCCN(CCc1cccs1)[C@H]1CCc2c(O)cccc2C1` gave a viability decrease (inhibition) of 30.3%.
In the case of `CCCCCCCC/C=C\CCCCCCCCN`, the viability decrease (inhibition) is reported as 147% (active).
For `COc1ccc(S(=O)(=O)N2c3ccc(Cl)cc3[C@@](O)(c3ccccc3Cl)[C@H]2C(=O)N2CCC[C@@H]2C(N)=O)cc1OC`, the viability decrease (inhibition) was 0.4%.
In the case of `C/C(=N/NC(=O)c1ccncc1)C(=O)O`, the viability decrease (inhibition) is reported as 17.4%.
For `O=C(O)Cc1ccc(CCNS(=O)(=O)c2ccc(Cl)cc2)cc1`, the viability decrease (inhibition) was 1.5%.
`CCOC(CN1CCN(CC(C)C(=O)c2ccccc2)CC1)c1ccccc1` (stereo not drawn) gave a viability decrease (inhibition) of 0.6%.
For `C[C@@H]1CCN(C(=O)[C@H](CCCN=C(N)N)NS(=O)(=O)c2cccc3c2NC[C@H](C)C3)[C@@H](C(=O)O)C1`, the viability decrease (inhibition) was -23.6%.
Compound `Nc1cc(C(F)(F)F)ccc1S` has a viability decrease (inhibition) of -4.3%.
With `c1ccc(C(O[C@H]2CCCN(CCc3ccc4c(c3)OCO4)C2)c2ccccc2)cc1` the viability decrease (inhibition) was 101% (active).
In the case of `CCN(CC)CCOc1ccccc1C(=O)CCc1ccccc1`, the viability decrease (inhibition) is reported as 50.7% (active).
With `CCOCCOC(=O)/C=C/c1ccc(OC)cc1` the viability decrease (inhibition) was 17.1%.
`CC1(C)S[C@@H]2[C@H](NC(=O)Cc3ccccc3)C(=O)N2[C@H]1C(=O)O` (tested in a mixture with another compound) gave a viability decrease (inhibition) of -25.3%.
Work on `Cc1cnc(NS(=O)(=O)c2ccc(N)cc2)nc1` yielded a viability decrease (inhibition) of 7.7%.
For `CC(C)[C@H](N)C(=O)O`, the viability decrease (inhibition) was 11.9% (active).
With `CCOC(=O)c1c(N)sc2c1CCN(Cc1ccccc1)C2` the viability decrease (inhibition) was 84.1% (active).
`CC1(C)CO[C@@H](CC(=O)O)CN1` showed a viability decrease (inhibition) of -7%.
With `O=Cc1ccccc1C=O` the viability decrease (inhibition) was 12.2%.
In the case of `COc1cc2c(cc1OC)C(C(C(=O)N(CCc1ccc(OC)c(OC)c1OC)CCc1ccc(OC)c(OC)c1OC)c1ccccc1)=NCC2` (stereo not drawn), the viability decrease (inhibition) is reported as 87.9% (active).
With `CC(=O)N1CCN(c2ccc(O)cc2)CC1` the viability decrease (inhibition) was 101% (active).
In the case of `C[C@H]1O[C@@H](O[C@H]2CC[C@@]3(C)[C@H](CC[C@@H]4[C@@H]3C[C@@H](O)[C@]3(C)[C@@H](C5=CC(=O)OC5)CC[C@]43O)C2)C[C@H](O)[C@@H]1O[C@H]1C[C@H](O)[C@H](O[C@H]2C[C@H](O)[C@H](O[C@@H]3O[C@H](CO)[C@@H](O)[C@H](O)[C@H]3O)[C@@H](C)O2)[C@@H](C)O1`, the viability decrease (inhibition) is reported as 69.4% (active).
For `Cc1ncc(C[n+]2csc(CCOP(=O)(O)O)c2C)c(N)n1`, the viability decrease (inhibition) was -13.2%.
In the case of `CC(C)(Cc1c[nH]c2ccccc12)NCC(O)COc1ccccc1C#N` (stereo not drawn), the viability decrease (inhibition) is reported as 109% (active).
With `CCC(C(=O)NC(=O)NC(C)=O)c1ccccc1` (stereo not drawn) the viability decrease (inhibition) was 70.3% (active).
`CCCCCOc1ccc(C2SC(=O)NC2=O)cc1OCC` (stereo not drawn) showed a viability decrease (inhibition) of 6.6%.
With `Cc1cc(N)c2cc(NC(=O)Nc3ccc4nc(C)cc(N)c4c3)ccc2n1` the viability decrease (inhibition) was 144% (active).
Work on `CC(C)NCCCC1(C(N)=O)c2ccccc2-c2ccccc21` yielded a viability decrease (inhibition) of 1.7%.
For `CC(=O)c1ccc(OCC(=O)N2CCCCC2)cc1`, the viability decrease (inhibition) was -3.6%.
With `C[C@H](CCC(=O)O)[C@H]1CC[C@H]2[C@H]3[C@@H](CC[C@]12C)[C@@]1(C)CC[C@@H](O)C[C@H]1C[C@@H]3O` the viability decrease (inhibition) was 6.1%.
